According to PubChem BioAssay (NCATS):
Values joined by “and” are separate entries in the source; they are usually repeats but may differ in a detail not shown here. Equal entries are not always repeated. Records with an inconclusive call do not appear. The source holds several records for some structures; these can differ, active in one and inactive in another. Active and inactive are the calls of the source. The call rests on the fitted dose curve; in most records, active means well fitted inhibition curve with a large enough effect; inconclusive means small, poorly fitted or top-dose-only effect; inactive means no such curve, though single readings can be large or run the other way.

What follows are molecules tested against Cytochrome P450 3A4 (Homo sapiens) (UniProt P08684) (assay: qHTS Assay for Inhibitors and Substrates of Cytochrome P450 3A4 (AID 884; further: nearly all actives have a fitted effect of over 50% in size)). Details: recombinant CYP3A4, Luciferin-PPXE luminescence; series mostly up to 57.1 µM; activity change, negative = inhibition: at the top concentration.
Sequence of Cytochrome P450 3A4 (Homo sapiens) (P08684 whole entry, looked up): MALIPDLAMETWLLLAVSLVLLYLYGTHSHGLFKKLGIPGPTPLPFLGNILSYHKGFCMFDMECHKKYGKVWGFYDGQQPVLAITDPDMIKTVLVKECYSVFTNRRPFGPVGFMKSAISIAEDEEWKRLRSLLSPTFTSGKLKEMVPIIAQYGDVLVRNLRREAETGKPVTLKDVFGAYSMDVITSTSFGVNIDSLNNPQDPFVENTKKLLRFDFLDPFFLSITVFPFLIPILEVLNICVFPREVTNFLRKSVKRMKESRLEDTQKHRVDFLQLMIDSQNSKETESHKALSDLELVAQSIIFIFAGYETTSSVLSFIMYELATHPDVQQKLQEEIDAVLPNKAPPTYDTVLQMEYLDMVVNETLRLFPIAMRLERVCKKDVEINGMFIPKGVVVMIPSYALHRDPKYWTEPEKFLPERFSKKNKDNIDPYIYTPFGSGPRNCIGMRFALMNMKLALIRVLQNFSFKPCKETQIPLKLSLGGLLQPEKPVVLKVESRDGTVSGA
Description: NIH Molecular Libraries Screening Centers Network [MLSCN]
NIH Chemical Genomics Center [NCGC]
The P450 gene superfamily is involved in the metabolism and clearance of xenobiotics. This assay used human CYP3A4 to measure the dealkylation of luciferin-6' phenylpiperazinylyl (Luciferin-PPXE; […]) to luciferin. The luciferin is then measured by luminescence after the addition of a luciferase detection reagent. Luciferin-PPXE concentration in the assay was equal to its KM for CYP3A4. Inhibitors and some substrates limit the production of luciferin, and decrease measured luminescence.
NCGC Assay Protocol Summary:
Two uL of enzyme and substrate mix (final concentrations: 20nM CYP3A4, 25uM Luciferin-PPXE, 200mM KPO4) were dispensed into a white, solid bottom 1536-well microtiter plate. 23nL of compound was transferred by a pin tool. The plate was incubated at RT for 10 min. Two uL of an NADPH regeneration solution (Promega supplied reagent) was dispensed and the reaction was allowed to continue for 60 min at RT. Then the reaction was stopped by reconstituted luciferin detection buffer. After another 20 min of incubation the plate was read on the ViewLux (Perkin Elmer) at 60 sec exposure and 2x2 binning. This protocol was carried out with Promega-Glo reagents and further information can be found at http://www.promega.com/tbs/tb325/tb325.pdf. Data were normalized to the to AC100 inhibition (57 uM ketoconazole).
Keywords: P450, CYP3A4, Luciferase, MLSMR, MLSCN, NIH Roadmap, qHTS, NCGC
On the % scale 0 is the no-effect control and ±100 the full control effect; potency means the concentration at half of the fitted maximal effect.

| SMILES | activity change, negative = inhibition | Potency |
| --- | --- | --- |
| CN=C=S | -3.04% (inactive) |  |
| Clc1ccccc1-c1cncnc1NCCc1cnc[nH]1 |  | 0.501 µM (active) |
| O=C=NC1CCCCC1 |  | inactive |
| O=C(Cl)C(Cl)(Cl)Cl | 1.19% (inactive) |  |
| CC([C@H](O)c1ccccc1)N(C)C (stereo not given in full) | -24.2% (inactive) |  |
| COC(=O)COc1cc(Cl)c(Cl)cc1Cl | 5.09% (inactive) |  |
| COP(=S)(OC)Oc1ccc([N+](=O)[O-])cc1 |  | 3.98 µM (active) |
| CC(=O)OC1CC(OC(C)=O)[C@]2(C)C(CC(OC(C)=O)[C@]3(C)C2CC[C@@]2(C)C(c4ccoc4)C(=O)C4O[C@]432)C1(C)C (stereo not given in full) |  | 3.98 µM (active) |
| CNC(=O)O/N=C/C(C)(C)SC | -2.98% (inactive) |  |
| C#CCOS(=O)OC1CCCCC1Oc1ccc(C(C)(C)C)cc1 (stereo not given) | -0.346% (inactive) |  |
| COc1cc(OC)c2c(c1)OC(c1ccc(OC)c(OC)c1)C(O)C2 (stereo not given) | -41.7% (inactive) |  |
| O=C(NC(=O)c1ccccc1Cl)Nc1ccc(OC(F)(F)F)cc1 | -16.9% (inactive) |  |
| CC(C)CC(CN)CC(=O)O (stereo not given) | 0.366% (inactive) |  |
| COC(=O)COc1ccc(Cl)cc1Cl | 11.1% (inactive) |  |
| NC(CO)Cc1ccccc1 (stereo not given) | -12.7% (inactive) |  |
| C[C@H]1CCCC(=O)CCC/C=C/c2cc(O)cc(O)c2C(=O)O1 |  | 316 nM (active) and 398 nM (active) |
| CCC(N)C(O)c1ccc(O)c(O)c1 (stereo not given) | -20.1% (inactive) |  |
| C[C@]12CC[C@H](O)C[C@@H]1CC[C@H]1[C@H]2CC[C@]2(C)C(=O)CC[C@@H]12 | 31.2% (inactive) |  |
| CN1CC[C@@]2(C)c3cc(O)ccc3N(C)[C@@H]12 | -29.3% (inactive) |  |
| N#CC(O[C@@H]1OC(COC2OC(CO)C(O)C(O)[C@@H]2O)C(O)C(O)C1O)c1ccccc1 (stereo not given in full) | -7.38% (inactive) |  |

| SMILES | activity change, negative = inhibition | Potency |
| --- | --- | --- |
| CC(C)(C)OO |  | inactive |
| CC[C@@H]1CN2CC[C@@H]1C[C@H]2[C@H](O)c1ccnc2ccc(OC)cc12 | 37.6% (inactive) |  |
| CC1C(=O)OC2CCN3CC=C(COC(=O)[C@](C)(O)[C@]1(C)O)C23 (stereo not given in full) | -15.1% (inactive) |  |
| Cc1cccc(C#N)c1 | -19.6% (inactive) |  |
| COc1cc(C2c3cc4c(cc3C(OC(C)=O)[C@H]3COC(=O)C23)OCO4)cc(OC)c1OC (stereo not given in full) |  | inactive and 1.26 µM (active) |
| COc1cc(CNC(=O)CCCC/C=C\C(C)C)ccc1O |  | 7.94 µM (active) |
| CCc1cccc(C)c1N(C(=O)CCl)C(C)COC (stereo not given) | -0.0144% (inactive) |  |
| C=C(C)C1Cc2c(ccc3c(=O)c4c(oc23)COc2cc(OC)c(OC)cc2-4)O1 (stereo not given) | -1% (inactive) |  |
| CC[C@@]1(O)CC(O)c2c(cc3c(c2O)C(=O)c2c(O)ccc(O)c2C3=O)C1C(=O)OC (stereo not given in full) |  | 7.94 µM (active) |
| CCS(=O)CCSP(=O)(OC)OC (stereo not given) | 3.58% (inactive) |  |
| CCSC(=O)Cl | -2.36% (inactive) |  |
| O=c1cccc2n1CC1CC2CN2CCCCC12 (stereo not given) | -11.2% (inactive) |  |
| Nc1ccc(Br)cc1 | -5.44% (inactive) |  |
| CCC(C)C(=O)O[C@@H]1C[C@@]2(C)C(c3ccoc3)OC(=O)CC23OC2(C)O[C@@]14[C@@]1(C)C(CC(=O)OC)C5(C)CC1(O)C(O)(C5OC(=O)C1(C)OC1C)C(OC(C)=O)[C@@]34O2 (stereo not given in full) |  | 1 µM (active) |
| CCC1CN2CCC1CC2C(O)c1ccnc2ccc(OC)cc12 (stereo not given) | 40.6% (inactive) |  |
| CCN(CC)c1ccccc1 | -9.02% (inactive) |  |
| COc1cc2c(cc1OC)[C@@]13CCN4CC5=CCOC6CC(=O)N2C1[C@H]6[C@@H]5C[C@@H]43 (stereo not given in full) | -19.2% (inactive) |  |
| Cc1cc(OC(=O)N2CCCCC2)c(C(C)C)cc1[N+](C)(C)C | 5.9% (inactive) |  |
| CC1C(=O)OC2C(O)C34C5OC(=O)[C@@]3(OC3OC(=O)[C@H](O)[C@]34C(C(C)(C)C)C5O)[C@]12O (stereo not given in full) | -7.56% (inactive) |  |
| COC[C@]12CN(C=O)C3C4C(OC)C1[C@@]3(C1CC3(O)C(OC)C(O)C4(OC(C)=O)C1C3OC(=O)c1ccccc1)[C@@H](OC)CC2O (stereo not given in full) | -21% (inactive) |  |
